Consider 23 molecules from PubChem BioAssay (NCATS).

Experiment [1] can be described thus: Quantitative High-Throughput drug screen in 47 multiple myeloma cell lines against the NCATS MIPE library collection: OCIMY1_PLB cell viability assay (AID 1918979). Further: nearly all actives have a fitted effect of over 35% in size. In short, it runs like this:
(§1)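 500 cells/well; MIPE 4.0 drugs pin-transferred; 48 h, 37C, 5% CO2. CellTiter-Glo, 5 min RT, luminescence. Controls: DMSO 100%, media 0%.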

A short description of experiment [2]: Quantitative High-Throughput drug screen in 47 multiple myeloma cell lines against the NCATS MIPE library collection: MM1S_ATCC cell viability assay (AID 1918980). Further: nearly all actives have a fitted effect of over 45% in size. In outline:
as §1

Experiment [3] in a line: Quantitative High-Throughput drug screen in 47 multiple myeloma cell lines against the NCATS MIPE library collection: LP1_DSMZ cell viability assay (AID 1918982). Further: nearly all actives have a fitted effect of over 35% in size. In outline: as §1
The nature of experiment [4]: Quantitative High-Throughput drug screen in 47 multiple myeloma cell lines against the NCATS MIPE library collection: L363_DSMZ cell viability assay (AID 1918984). Further: nearly all actives have a fitted effect of over 40% in size. In outline:
as §1

A short description of experiment [5]: Quantitative High-Throughput drug screen in 47 multiple myeloma cell lines against the NCATS MIPE library collection: OCIMY7_PLB cell viability assay (AID 1918987). Further: nearly all actives have a fitted effect of over 65% in size. The conditions noted are these: OCI-MY7 myeloma viability, CellTiter-Glo ATP, 48 h; viability (% of DMSO): at 45.8 µM (top of the series). In short, it runs like this: as §1
A short description of experiment [6]: Quantitative High-Throughput drug screen in 47 multiple myeloma cell lines against the NCATS MIPE library collection: OCIMY5_PLB cell viability assay (AID 1918988). Further: nearly all actives have a fitted effect of over 65% in size. In short, it runs like this: as §1
Experiment [7] can be described thus: Quantitative High-Throughput drug screen in 47 multiple myeloma cell lines against the NCATS MIPE library collection: OPM1_PLB cell viability assay (AID 1918989). Further: nearly all actives have a fitted effect of over 40% in size. In outline: as §1
The nature of experiment [8]: Quantitative High-Throughput drug screen in 47 multiple myeloma cell lines against the NCATS MIPE library collection: KMS28PE_JCRB cell viability assay (AID 1918983). Further: nearly all actives have a fitted effect of over 35% in size. In outline: as §1
The nature of experiment [9]: Quantitative High-Throughput drug screen in 47 multiple myeloma cell lines against the NCATS MIPE library collection: MM1R_ATCC cell viability assay (AID 1918981). Further: nearly all actives have a fitted effect of over 35% in size. In outline: as §1
Experiment [10] is described as follows: Quantitative High-Throughput drug screen in 47 multiple myeloma cell lines against the NCATS MIPE library collection: KMS34_JCRB cell viability assay (AID 1918985). Further: nearly all actives have a fitted effect of over 40% in size. In outline:
as §1

Records with an inconclusive call do not appear. The source made the active and inactive calls. The call rests on the fitted dose curve; in most records, active means well fitted cell-killing curve with a large enough effect; inconclusive means small, poorly fitted or top-dose-only effect, or effect the other way; inactive means no such curve, though single readings can be large or run the other way.
Potency means the concentration at half of the fitted maximal effect.

Regarding `C[C@]12CC[C@@H]3c4ccc(O)cc4C[C@@H](CCCCCCCCCS(=O)CCCC(F)(F)C(F)(F)F)[C@H]3[C@H]1CC[C@H]2O` (some centres not stated), the Potency entry in experiment [1], in [4] and in experiment [7] was “inactive” throughout. Further, the Potency was 2.96 µM (active) in [2], 11.8 µM (active) in experiment [3], 5.9 µM (active) in [5] and 10.5 µM (active) in [6].

As for `CC(C)OC(=O)C(C)(C)Oc1ccc(C(=O)c2ccc(Cl)cc2)cc1`, the Potency entry in experiment [1], in experiment [2], in [4] and in experiment [5] was “inactive” throughout. Further, the Potency in experiment [8] is 16.6 µM (active).

For `COc1ccc(C2Sc3ccccc3N(CCN(C)C)C(=O)C2OC(C)=O)cc1` (configuration not stated), the Potency result in experiment [1], in [9], in [4], in [10] and in experiment [7] was “inactive” in each case. For the same molecule, the Potency in experiment [2] is 18.7 µM (active).

As to `CC1(C)O[C@H]2C[C@@H]3[C@H]4CCC5=CC(=O)C=C[C@]5(C)[C@@]4(F)[C@@H](O)C[C@]3(C)[C@]2(C(=O)CO)O1`, the Potency entry in [1], in [8] and in experiment [7] was “inactive” throughout. In addition, the figures for the Potency in experiment [2], in [3] and in [10] were 0.0132 µM (active), 0.0132 µM (active) and 0.0118 µM (active), respectively.

For the molecule `O=c1cc(-c2cccc3c2Sc2ccccc2S3)oc(N2CCOCC2)c1`, the Potency entry in experiment [1] was “inactive”. The Potency in experiment [2] is 18.7 µM (active); in [9], 23.5 µM (active); in [6] it was 20.9 µM (active); in experiment [7], 26.4 µM (active).

In the case of `Cc1cc(OCCCc2c(C(=O)O)n(Cc3cccnc3)c3c(-c4c(COc5ccc(N6CCN([S+](C)(=O)[O-])CC6)cc5)nn(C)c4C)cccc23)cc(C)c1Cl`, the Potency in experiment [1] is 13.2 µM (active); in [2], 18.7 µM (active); in [3], 14.8 µM (active); in [8], 23.5 µM (active); in experiment [6] it was 23.5 µM (active). The Potency result in experiment [4] was “inactive”.

Consider `NC(=O)c1cccc(-c2cc(Nc3ccc(OC(F)(F)F)cc3)ncn2)c1`, for which the Potency entry in experiment [1] and in experiment [2] was “inactive” throughout. Further, the Potency in [4] was 8.33 µM (active); in experiment [5], 13.2 µM (active); in experiment [7], 18.7 µM (active).

Consider `O=c1c(-c2ccc(O)cc2)coc2cc(O[C@@H]3O[C@H](CO)[C@H](O)[C@H](O)[C@H]3O)ccc12`, for which the Potency entry in [1], in experiment [2], in experiment [8], in experiment [4], in experiment [10] and in experiment [7] was “inactive” each time.

On to `COCCCCC(=NOCCN)c1ccc(C(F)(F)F)cc1`, for which the Potency result in [1] and in experiment [4] was “inactive” throughout. Also, the Potency in [2] was 16.6 µM (active); in experiment [10] it was 3.72 µM (active); in experiment [6] it was 23.5 µM (active); in experiment [7] it was 23.5 µM (active).

With `Cc1ccc(/C=N/NC(=O)c2ccccc2Oc2ccccc2)o1`, the Potency result in [1] and in experiment [4] was “inactive” each time. Also, the Potency is 18.7 µM (active) in experiment [2], 16.6 µM (active) in experiment [5] and 16.6 µM (active) in experiment [6].

As to `COc1ccc(-c2nc(N3CCOCC3)c3sc(CN(C)c4ncc(C(=O)NO)cn4)cc3n2)cn1`, the Potency was 0.0059 µM (active) in experiment [1] and 0.001 µM (active) in [4]. The Potency entry in [2], in experiment [9] and in experiment [7] was “inactive” in each case.

Consider `O=C(OCC#CCSc1nnc(-c2cccc3ccccc23)o1)c1cc2ccccc2s1`, for which the Potency result in experiment [1], in experiment [2], in experiment [8], in experiment [4], in experiment [5] and in experiment [7] was “inactive” throughout.

Regarding `Nc1ncnc2c1ncn2[C@@H]1O[C@@H](CO)[C@H](O)[C@H]1O`, the Potency result in experiment [1], in [2], in [3], in [8] and in experiment [7] was “inactive” throughout.

As for `c1cc(-c2sc(-c3ccncc3)c(-c3ccncc3)c2-c2ccncc2)ccn1`, the Potency entry in experiment [1], in experiment [3], in experiment [8] and in experiment [10] was “inactive” each time. The Potency in experiment [2] is 26.4 µM (active); in [4], 3.32 µM (active); in experiment [5] it was 5.26 µM (active).

Regarding `N#CC1(c2ccc(NC(=O)c3cccnc3NCc3ccncc3)cc2)CCCC1`, the Potency result in experiment [1], in [2], in [4] and in experiment [10] was “inactive” each time. Further, the Potency in experiment [3] and in [7] was 16.6 µM (active) in each case.

With `O=c1c(O)c(-c2ccc(O)cc2)oc2cc(O)cc(O)c12`, the Potency result in [1] and in experiment [10] was “inactive” throughout. Moreover, the Potency was 18.7 µM (active) in experiment [2], 14.8 µM (active) in [5] and 26.4 µM (active) in [6].

Take `CC1(C)S[C@H]2[C@H](NC(=O)[C@@H](N)c3ccc(O)cc3)C(=O)N2[C@@H]1C(=O)O`: the Potency result in experiment [1] was “inactive”. Moreover, the Potency in experiment [2] was 5.9 µM (active); in experiment [8], 18.7 µM (active); in experiment [4] it was 2.64 µM (active); in [5], 3.72 µM (active).

For `N[C@@]1(C(=O)O)CS(=O)(=O)[C@H]2[C@H](C(=O)O)[C@H]21`, the Potency result in experiment [1] and in [10] was “inactive” in each case. In [2], the Potency was 3.72 µM (active).

Consider `CC(=Cc1ccccc1)C=C1SC(=S)N(CC(=O)O)C1=O`, for which the Potency result in experiment [1], in [2], in experiment [9], in experiment [8], in experiment [10] and in [7] was “inactive” each time.

With `O=c1ccn([C@@H]2O[C@H](CO)[C@H](O)[C@H]2O)c(=O)[nH]1`, the Potency entry in [1], in [9] and in [7] was “inactive” in each case. For the same molecule, the Potency in experiment [2] is 23.5 µM (active).

For `N#C[C@H]1C[C@H]2C[C@@H]2N1C(=O)[C@@H](N)C12CC3CC(CC(O)(C3)C1)C2`, the Potency entry in experiment [1], in experiment [8], in experiment [4], in [10] and in experiment [7] was “inactive” throughout. For the same molecule, in experiment [2], the Potency was 4.18 µM (active).

For `CC(C)(C(=O)NCC(F)(F)C(F)(F)F)C(=O)N[C@@H]1C(=O)Nc2ccccc2-c2ccccc21`, the Potency entry in experiment [1], in experiment [3], in experiment [8], in experiment [10] and in experiment [6] was “inactive” each time. The Potency in [2] is 13.2 µM (active); in experiment [4] it was 3.72 µM (active).

On to `COC1CCC(N(C(=O)C2CCC(C)CC2)c2cc(C3=CCCCC3)sc2C(=O)O)CC1` (configuration not stated), for which the Potency entry in experiment [1], in experiment [2], in [3] and in [4] was “inactive” throughout. For the same molecule, the Potency in experiment [6] is 11.8 µM (active).
